Results published in PubChem BioAssay AID651658 (Broad Institute, 2012).
About 5,100 (1.5%) of roughly 340,000 compounds were called active. This is one part of a sample in which actives are shown more often than they occur. A number with no mark means an inactive call.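 Rule for the calls: active = mean Tm shift, scaled 0 neutral to 100 positive control, at about 1.3% or above, every replicate too (limit read from the data); inconclusive = no clear call, values can overlap the other calls; inactive = the rest.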

Each molecule was assayed against Fibroblast growth factor 22 (Homo sapiens) (UniProt Q9HCT0) (assay: binders of human FGF22 protein, primary screen, FGF22 synaptogenesis inhibitor project, biophysical, thermal shift, single point (AID 651658)). Conditions: recombinant FGF22 thermal shift, SYPRO orange fluorescence; at 9.99 µM; active compounds read high; percent of sucrose octasulfate shift, DMSO zero.
Chain of Fibroblast growth factor 22 (Homo sapiens) (Q9HCT0 whole entry, looked up): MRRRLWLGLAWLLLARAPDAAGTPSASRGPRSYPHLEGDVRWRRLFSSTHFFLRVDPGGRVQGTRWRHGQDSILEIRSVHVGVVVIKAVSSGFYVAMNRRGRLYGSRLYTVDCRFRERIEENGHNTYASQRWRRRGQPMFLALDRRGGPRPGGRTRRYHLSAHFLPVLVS

Row | Compound | activity (Tm shift, normalised)
1 | O=C(OCc1ccc(-c2ccccc2)cc1)c1cccc(O)c1 | -0.21%
2 | O=C1OCC2=C1C(c1ccccc1)CC(=O)N2c1cccc(F)c1 (stereo unspecified) | 43.2% (active)
3 | CO[C@@H](CN(C)S(=O)(=O)c1ccccc1)[C@@H](C)CN(Cc1ccccc1Cl)[C@H](C)CO | 0.183%
4 | CCN1CCN(C(=O)CSc2ccc(C)cc2)CC1 | -0.037%
5 | C/C(=N/OC(=O)c1ccc(Br)cc1)c1ccc(C)cc1 | 0.152%
6 | C[C@H]1CCCCO[C@@H](CN(C)C(=O)Cc2ccccc2)[C@@H](C)CN([C@@H](C)CO)C(=O)c2cc(NC(=O)c3ccccc3)ccc2O1 | -0.058%
7 | Cc1cc(N)n(-c2ccc(S(=O)(=O)N3CCCC3)cc2[N+](=O)[O-])n1 | -0.196%
8 | Cc1ccc(NC(=O)Nc2cccnc2)cc1 | 1.35% (active)
9 | O=C(Nc1ccncc1)Nc1ccc(F)cc1 | 0.093%
10 | Oc1cccc2cc(-c3ccncc3)cnc12 | 43.2% (active)
11 | CNC[C@@H]1Oc2ccc(NC(=O)C3CCCCC3)cc2C(=O)N([C@@H](C)CO)C[C@H]1C | 1.59% (active)
12 | O=C(Nc1ccc(F)cc1)N1CCCCN2[C@H](CO)[C@H](c3ccc(-c4ccncc4)cc3)[C@@H]2C1 | -0.055%
13 | COc1cc(NC(=O)c2cccs2)ccc1NC(=O)c1ccccc1Cl | 1.14%
14 | CN(C)C(=O)C[C@H]1C[C@@H]2c3cc(NC(=O)CC4CC4)ccc3O[C@@H]2[C@@H](CO)O1 | -0.027%
15 | O=C(Cc1ccccc1Cl)N1CCOCC1 | -0.495%
16 | CC(C)NC(=O)N1[C@H](CO)[C@@H]2c3ccccc3N(C(=O)Nc3cccc(Cl)c3)C[C@@H]21 | 0.043%
17 | N#CCSc1nc(-c2ccccc2)nc2ccc(F)cc12 | -0.193%
18 | CC(=O)N(C)C[C@@H]1Oc2cc(-c3ccncc3)ccc2S(=O)(=O)N([C@@H](C)CO)C[C@H]1C | -0.496%
19 | O=C(CCl)N(Cc1cccc([N+](=O)[O-])c1)c1cccc(Cl)c1 | 43.2% (active)
20 | CCCNC(=O)C[C@H]1CC[C@@H]2[C@H](COC[C@H](O)CN2S(=O)(=O)c2ccccc2F)O1 | -0.049%
21 | COc1ccc(NC(=O)Nc2ccc3c(c2)C(=O)N([C@H](C)CO)C[C@@H](C)[C@H](CN(C)CC2CCCCC2)OCCCC[C@@H](C)O3)cc1 | -0.629%
22 | COC(=O)C1=CN(c2ccc(F)c(F)c2)C=C(C(=O)OC)C1c1ccc([N+](=O)[O-])cc1 | 0.128%
23 | CCN(CC)N=Nc1cccc(NC(C)=O)c1 | 0.992%
24 | COc1ccc(C(C(=O)NC(C)(C)C)N(Cc2ccc(F)cc2)C(=O)CCC(=O)Nc2cc(C)on2)cc1 (stereo unspecified) | -0.347%
25 | O=C(C[C@@H]1CC[C@@H](NC(=O)Nc2ccc(F)cc2)[C@@H](CO)O1)NCCN1CCCC1 | -0.38%
26 | O=C(COc1coc(CN2CCN(c3ccccc3F)CC2)cc1=O)N1CCc2ccccc21 | -0.217%

Row | Compound | activity (Tm shift, normalised)
27 | CCCC#Cc1cnc2c(c1)C(=O)N([C@@H](C)CO)C[C@@H](C)[C@@H](CN(C)Cc1ccccc1F)O2 | -0.354%
28 | COCC(=O)N1CC2(C1)CN(C(=O)COC)[C@@H](CO)c1c2c2ccc(OC)cc2n1C | -0.043%
29 | O=C(C[C@H]1C[C@@H]2c3cc(NC(=O)c4cccnc4)ccc3O[C@@H]2[C@H](CO)O1)NCc1ccccn1 | -0.175%
30 | CCCc1cc(=O)[nH]c(SCC(=O)Nc2ccc(C(=O)Nc3ccccc3OC)cc2)n1 | -0.412%
31 | CC(=O)Nc1ccc(/C=N/Nc2ccc(C(=O)c3c(C)cc4ccccn34)cc2[N+](=O)[O-])cc1 | -0.063%
32 | O=C(N[C@@H]1CC[C@@H](CC(=O)N2CCc3ccccc3C2)O[C@H]1CO)C1CCC1 | -0.096%
33 | CN(C)CC(=O)N[C@H]1CC[C@@H](CCNC(=O)C2CCCC2)O[C@@H]1CO | 0.021%
34 | CC(C)NC(=O)Nc1ccc2c(c1)C(=O)N([C@H](C)CO)C[C@H](C)[C@H](CN(C)C(=O)CCC(F)(F)F)OCCCC[C@H](C)O2 | -0.429%
35 | Cn1c(=O)n(C)c2cc(NS(=O)(=O)c3ccc(F)cc3)ccc21 | 43.1% (active)
36 | C[C@@H]1CN([C@H](C)CO)C(=O)c2cc(NC(=O)Cc3ccccc3)ccc2O[C@@H](C)CCCCO[C@@H]1CN(C)Cc1ccncc1 | -0.393%
37 | COc1cccc(/C=C2/SC(=S)N(CC(=O)NC3C=CS(=O)(=O)C3)C2=O)c1 (stereo unspecified) | -0.111%
38 | Cc1ccccc1OS(=O)(=O)c1cccc([N+](=O)[O-])c1 | 43% (active)
39 | CCCC#Cc1ccc2c(c1)O[C@@H](CN(C)C(=O)c1cccnc1)[C@H](C)CN([C@H](C)CO)S2(=O)=O | -0.014%
40 | COc1ccc(OCc2n[nH]c(=S)n2N)cc1 | 0.243%
41 | O=C(CSCc1ccccc1)Nc1ccccc1 | -0.128%
42 | COc1cccc(C(=O)CC(=O)C(=O)Nc2ccc([N+](=O)[O-])cc2C)c1 | -0.246%
43 | CCCNC(=O)N1CCC2(CC1)CN(C(=O)CN1CCOCC1)[C@H](CO)c1[nH]c3cc(OC)ccc3c12 | -0.015%
44 | O=C(NCC[C@@H]1CC[C@H](NC(=O)C2CC2)[C@@H](CO)O1)c1cc(Cl)cc(Cl)c1 | -0.053%
45 | CC=Cc1ccc2n(c1=O)C[C@H]1[C@H](CO)[C@@H](C(=O)NCCc3cn(C)cn3)[C@@H]2N1C(=O)CC (mixture of isomers) | -0.32%
46 | O=C(COC(=O)c1ccc(O)cc1O)NNC(=O)c1cccs1 | 0.153%
47 | COc1cc(C(=O)Nn2c(CC(C)C)nc3ccccc3c2=O)cc(OC)c1OC | 0.375%
48 | c1cc(-c2ccc3[nH]ccc3c2)n2ccnc2c1 | 43.4% (active)
49 | CC(C)NC(=O)Nc1ccc2c(c1)C(=O)N([C@H](C)CO)C[C@@H](C)[C@@H](CN(C)Cc1ccncc1)O2 | 0.001%
50 | COc1cc(C)ccc1OCC(=O)OCC(=O)c1ccc[nH]1 | 43.3% (active)
51 | CN1CCN(C(=O)C[C@H]2CC[C@H]3[C@@H](COC[C@H](O)CN3C(=O)c3ccc(F)cc3)O2)CC1 | 0.268%
52 | C[C@H]1CN([C@@H](C)CO)C(=O)c2cc(NC(=O)Nc3ccccc3)ccc2O[C@H]1CN(C)C(=O)Nc1ccc(F)cc1 | 0.055%

Row | Compound | activity (Tm shift, normalised)
53 | O=C(c1ccc(F)cc1)n1cc(C(=S)N2CCOCC2)c2ccccc21 | 43.1% (active)
54 | Cc1ccc(S(=O)(=O)Nc2nc3ccccc3s2)cc1[N+](=O)[O-] | 2.09% (active)
55 | CCn1ccnc1CN(C)C(=O)c1ccc2nc(Cc3ccc(OC)cc3)oc2c1 | 1.62% (active)
56 | O=C(NCCc1ccc(F)cc1)c1n[nH]c2ccccc12 | 43.3% (active)
57 | C[C@@H]1CN([C@H](C)CO)C(=O)c2cc(NS(=O)(=O)c3ccccc3)ccc2O[C@@H](C)CCCCO[C@H]1CN(C)C(=O)C1CCCCC1 | -0.338%
58 | COc1ccc2c3c([nH]c2c1)[C@H](CO)N(C(=O)C1CCCCC1)CC31CCN(C(=O)c2ccncc2)CC1 | -0.034%
59 | CN1[C@H](C(=O)N2CCc3ccccc3C2)[C@@H](CO)[C@@H]2Cn3c(ccc(-c4cncnc4)c3=O)[C@@H]21 | 0.086%
60 | Cc1ccc(CNC(=O)Cc2cn(C)c3ccccc23)cc1 | -0.058%
61 | O=C1c2ccccc2S(=O)(=O)c2cc(N3CCN(c4ccccn4)CC3)ccc21 | 0.041%
62 | C[C@H](CO)N1C[C@H](C)[C@H](CN(C)C(=O)Nc2ccc3c(c2)OCO3)Oc2cc(C#Cc3ccncc3)ccc2S1(=O)=O | -0.273%
63 | COC(=O)[C@]1(C)N[C@H](CN(C)C(=O)c2ccc(C(C)(C)C)cc2)[C@@H]2C(=O)N(C)C(=O)[C@@H]21 | 0.232%
64 | Cc1nn(Cc2ccccc2)c(C)c1C(=O)NCCN1C(=O)S/C(=C\c2ccc(F)cc2)C1=O | 0.11%
65 | O=C(c1cccnc1)N1CC(=O)N2[C@H](C1)[C@H](c1ccc(-c3ccccc3F)cc1)[C@@H]2CO | 0.042%
66 | O=C(NCC1CCCO1)/C(=C/c1ccc(Cl)cc1)NC(=O)c1ccccc1 (stereo unspecified) | -0.33%
67 | C[C@H]1CN([C@@H](C)CO)C(=O)c2cc(N(C)C)ccc2O[C@@H]1CN(C)Cc1ccccc1 | 0.118%
68 | Cc1ccc(-n2c(C)cc(C(=O)CSc3nnc4ccccn34)c2C)cc1 | 43.1% (active)
69 | COc1ccc2c3c([nH]c2c1)[C@H](CO)N(C(=O)C1CCOCC1)CC31CN(S(C)(=O)=O)C1 | -0.085%
70 | Cc1ccn2c(-c3csc(Nc4ccc(C(=O)O)cc4)n3)c(C)nc2c1 | -0.135%
71 | OC[C@H]1[C@H](c2ccc(-c3cccnc3)cc2)[C@H]2CN(Cc3ccccn3)CCCCN21 | 1.51% (active)
72 | COc1cccc(-c2ccc(CC[C@H]3O[C@H]4CC[C@@H](CO)O[C@H]4C[C@@H]3NS(C)(=O)=O)cc2)c1 | -0.835%
73 | COc1ccc(S(=O)(=O)N[C@H]2CC[C@H](CCn3cc(C(C)C)nn3)O[C@@H]2CO)cc1 | 0.529%
74 | CCCCn1c(N)c(N(CC)C(=O)/C=C/c2ccco2)c(=O)[nH]c1=O | 0.345%
75 | OCCN1CCN(C(=S)c2ccc(-c3ccccc3)cc2)CC1 | -0.171%
76 | O=C(c1ccncc1)N1C[C@@H]2[C@H](c3ccccc31)[C@H](CO)N2C(=O)c1ccncc1 | 1.08%
